# Measured values published in PubChem BioAssay AID1159580 (chemical genetic matrix, 2015).
# In all, about 5,500 compounds went through this assay and about 2,000 (36%) were called active. Roughly 18% stayed inconclusive and do not appear here. This is one part of the list. Values without a mark were called inactive. No stated cut-off is given here; in the data, active means normalized growth mostly below about 0.91 (no sharp cut-off); inconclusive means no clear call, values can overlap the other calls; inactive means mostly above about 0.92.
# Test: chemical genetic growth profiling, strain panel (AID 1159580);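 further: tested at 20 µM; growth read once vehicle control cultures reached saturation at 30 °C; 1 = growth at the plate median or of vehicle wells; lower values mean less growth of the strain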
# Conditions: S. cerevisiae deletion strains, growth OD
smiles,measurement,setting,value
Cc1ccc(S(=O)(=O)NC(=O)Nc2ccc(Sc3ccccc3)nc2Sc2ccccc2)cc1,normalized growth,"locus YAR019C, strain CDC15, hits give low values",0.984
same,normalized growth,"locus YBL105C, strain PKC1, hits give low values",0.967
same,normalized growth,"locus YBR135W, strain CKS1, hits give low values",0.968
same,normalized growth,"locus YBR136W, strain MEC1, hits give low values",0.972
same,normalized growth,"locus YBR160W, strain CDC28, hits give low values",0.969
same,normalized growth,"locus YDL017W, strain CDC7, hits give low values",0.974
same,normalized growth,"locus YDL028C, strain MPS1, hits give low values",0.974
same,normalized growth,"locus YDL101C, strain DUN1, hits give low values",0.983
same,normalized growth,"locus YDL108W, strain KIN28, hits give low values",0.966
same,normalized growth,"locus YDL132W, strain cdc53, hits give low values",0.956
same,normalized growth,"locus YDL214C, strain PRR2, hits give low values",0.927
same,normalized growth,"locus YDR052C, strain DBF4, hits give low values",0.978
same,normalized growth,"locus YDR054C, strain cdc34, hits give low values",0.969
same,normalized growth,"locus YDR226W, strain ADK1, hits give low values",0.977
same,normalized growth,"locus YDR477W, strain SNF1, hits give low values",0.936
same,normalized growth,"locus YER123W, strain YCK3, hits give low values",0.976
same,normalized growth,"locus YER133W, strain GLC7, hits give low values",0.961
same,normalized growth,"locus YFL009W, strain cdc4, hits give low values",0.957
same,normalized growth,"locus YFL029C, strain CAK1, hits give low values",0.979
same,normalized growth,"locus YFR003C, strain YPI1, hits give low values",0.969
same,normalized growth,"locus YFR019W, strain FAB1, hits give low values",0.993
same,normalized growth,"locus YFR028C, strain CDC14, hits give low values",0.974
same,normalized growth,"locus YGR040W, strain KSS1, hits give low values",0.942
same,normalized growth,"locus YGR052W, strain FMP48, hits give low values",0.982
same,normalized growth,"locus YGR092W, strain DBF2, hits give low values",0.913
same,normalized growth,"locus YHR030C, strain SLT2, hits give low values",0.745 (active)
same,normalized growth,"locus YHR079C, strain IRE1, hits give low values",0.948
same,normalized growth,"locus YHR082C, strain KSP1, hits give low values",1.03
same,normalized growth,"locus YHR205W, strain SCH9, hits give low values",0.946
same,normalized growth,"locus YIL147C, strain SLN1, hits give low values",0.977
same,normalized growth,"locus YJL095W, strain BCK1, hits give low values",0.933
same,normalized growth,"locus YJL128C, strain PBS2, hits give low values",0.967
same,normalized growth,"locus YJL157C, strain FAR1, hits give low values",0.97
same,normalized growth,"locus YJR016C, strain ILV3, hits give low values",0.98
same,normalized growth,"locus YJR066W, strain TOR1 (second series), hits give low values",0.967
same,normalized growth,"locus YJR066W, strain TOR1, hits give low values",0.95
same,normalized growth,"locus YKL048C, strain ELM1, hits give low values",0.97
same,normalized growth,"locus YKL067W, strain YNK1, hits give low values",0.914
same,normalized growth,"locus YKL101W, strain HSL1, hits give low values",0.957
same,normalized growth,"locus YKL193C, strain SDS22, hits give low values",0.972
same,normalized growth,"locus YKL203C, strain TOR2, hits give low values",1.04
same,normalized growth,"locus YLR113W, strain HOG1, hits give low values",0.885
same,normalized growth,"locus YLR133W, strain CKI1, hits give low values",0.954
same,normalized growth,"locus YLR403W, strain SFP1, hits give low values",0.999
same,normalized growth,"locus YML070W, strain DAK1, hits give low values",0.972
same,normalized growth,"locus YMR001C, strain CDC5, hits give low values",0.971
same,normalized growth,"locus YMR205C, strain PFK2 (second series), hits give low values",0.944
same,normalized growth,"locus YMR277W, strain FCP1, hits give low values",0.965
same,normalized growth,"locus YNL006W, strain LST8, hits give low values",0.968
same,normalized growth,"locus YNL020C, strain ARK1, hits give low values",0.949
same,normalized growth,"locus YNL161W, strain CBK1, hits give low values",0.973
same,normalized growth,"locus YNL183C, strain NPR1, hits give low values",0.969
same,normalized growth,"locus YNL207W, strain RIO2, hits give low values",0.966
same,normalized growth,"locus YNL222W, strain SSU72, hits give low values",0.948
same,normalized growth,"locus YNL307C, strain MCK1 (second series), hits give low values",0.945
same,normalized growth,"locus YOL078W, strain AVO1, hits give low values",0.966
same,normalized growth,"locus YOL136C, strain PFK27, hits give low values",0.972
same,normalized growth,"locus YOR061W, strain CKA2, hits give low values",0.938
same,normalized growth,"locus YOR119C, strain RIO1, hits give low values",0.98
same,normalized growth,"locus YOR231W, strain MKK1, hits give low values",0.976
same,normalized growth,"locus YOR329C, strain SCD5, hits give low values",0.977
same,normalized growth,"locus YPL031C, strain PHO85, hits give low values",0.94
same,normalized growth,"locus YPL153C, strain RAD53, hits give low values",0.946
same,normalized growth,"locus YPL204W, strain HRR25, hits give low values",0.934
same,normalized growth,"locus YPL209C, strain IPL1, hits give low values",0.976
same,normalized growth,"locus YPL256C, strain CLN2, hits give low values",0.955
same,normalized growth,"locus YPR025C, strain CCL1, hits give low values",0.97
same,normalized growth,"locus YPR106W, strain ISR1, hits give low values",0.979
same,normalized growth,"locus YPR111W, strain DBF20, hits give low values",0.954
same,normalized growth,"strain NNK1, hits give low values",0.974
same,normalized growth,"strain TSCII, hits give low values",0.963
